Experimental data reported in PubChem BioAssay (EPA / NIEHS).
Results filed as inconclusive are left out. Activity calls are given as the source filed them. The calls were made as follows, unless noted: active = hit-call score of the fitted dose curve at least 0.9, where 1 is the maximum; inconclusive = response in the unintended direction; inactive = score below 0.9.

Assays:
THRB (gene 7068) [1] = target: THRB (gene 7068) (UniProt P10828); experiment: TOX21_TRB_BLA_Antagonist_Followup_ratio: Tox21 Thyroid Hormone Receptor beta Antagonism Beta-lactamase (BLA) Follow-Up Assay, Ratio (AID 2283958)
Summary of the method: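 In this antagonist-mode follow-up, a stably integrated GAL4-TRβ LBD fusion drives a UAS-beta-lactamase reporter in HEK293T cells. Loss of ratio signal relative to DMSO after 18 h treatment indicates activity; parallel CellTiter-Glo flags cytotoxicity.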

[2] = TOX21_TRB_BLA_Antagonist_Followup_viability: Viability Assessment in the Tox21 Thyroid Hormone Receptor beta Antagonism Beta-lactamase (BLA) Follow-Up Assay (AID 2283961)
Summary of the method: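 Viability read as CellTiter-Glo ATP luminescence (loss of signal = cytotoxicity) in the same plates as the TRβ-bla readout. TRβ-LBD/GAL4 UAS-bla HEK293T cells were exposed to compounds, 11 concentrations in triplicate, for 18 h at 37C/5% CO2.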

THRB (gene 7068) [3] = target: THRB (gene 7068) (UniProt P10828); experiment: TOX21_TRB_COA_Antagonist_Followup_ratio: Tox21 Thyroid Hormone Receptor beta Antagonism through Coactivator Recruitment Follow-Up Assay, Ratio (AID 2283967)
Summary of the method: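 Cell-free TR-FRET coactivator recruitment with GST-tagged TRβ LBD (5.0 nM) and fluorescein-labeled SRC-2 peptide (200 nM) detected by terbium anti-GST antibody (2 nM). The 520:495 nm emission ratio was normalized to DMSO (0%) and T3 (100%).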

[4] = target: T1, Thyroid hormone receptor alpha (Rattus norvegicus) + Thyroid hormone receptor beta (Rattus norvegicus) (UniProt P18113+P63059); experiment: TOX21_TR_LUC_GH3_Agonist_Followup: Tox21 GH3 Thyroid Hormone Receptor Agonism Luciferase Follow-Up Assay (AID 2283939)
Summary of the method: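 Rat GH3 cells (1,500/well) in serum-free assay medium, treated with 15-point series, 92 uM to 5 nM final, for 24 h at 37C. Luciferase via ONE-Glo luminescence; gain of signal fitted against DMSO, T3 positive control.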

THRA (gene 7067) [5] = target: THRA (gene 7067) (UniProt P10827); experiment: TOX21_TRA_COA_Agonist_Followup_ratio: Tox21 Thyroid Hormone Receptor alpha Agonism through Coactivator Recruitment Follow-Up Assay, Ratio (AID 2283948; active = hit-call score of the fitted dose curve at least 0.9, where 1 is the maximum; inactive = score below 0.9)
Summary of the method: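 GST-TRa LBD 2.5 nM + 0.10% BSA + cpd; add fluorescein-SRC-2 200 nM, Tb-anti-GST 2 nM. TR-FRET ex 340, em 520/495 ratio. Norm: DMSO 0%, T3 100%; gain-of-signal fit.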

THRB (gene 7068) [6] = target: THRB (gene 7068) (UniProt P10828); experiment: TOX21_TRB_BLA_Agonist_Followup_ratio: Tox21 Thyroid Hormone Receptor beta Agonism Beta-lactamase (BLA) Follow-Up Assay, Ratio (AID 2283954)
Summary of the method: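 Human TRβ LBD–GAL4 DBD fusion in GeneBLAzer UAS-bla HEK293T cells; 11 concentrations in triplicate, 18 h at 37°C/5% CO2, T3 as agonist control. CCF4-AM substrate 2 h at room temperature; 460:530 nm ratio fitted for gain of signal versus DMSO.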

[7] = TOX21_TRB_BLA_Agonist_Followup_viability: Viability Assessment in the Tox21 Thyroid Hormone Receptor beta Agonism Beta-lactamase (BLA) Follow-Up Assay (AID 2283956)
Summary of the method: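 TRb-bla HEK293T cells (GAL4-DBD/human TRb LBD) in 2% charcoal-stripped FBS medium were exposed 18 h at 37C to 11 concentrations in triplicate. CellTiter-Glo ATP luminescence was read after 30 min at room temperature, with bidirectional fitting against DMSO.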

THRB (gene 7068) [8] = target: THRB (gene 7068) (UniProt P10828); experiment: TOX21_TRB_COA_Agonist_Followup_ratio: Tox21 Thyroid Hormone Receptor beta Agonism through Coactivator Recruitment Follow-Up Assay, Ratio (AID 2283963; active = hit-call score of the fitted dose curve at least 0.9, where 1 is the maximum; inactive = score below 0.9)
Summary of the method: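 Agonism is measured as coactivator recruitment in a purified-protein TR-FRET format, using GST-TRβ LBD at 5.0 nM, fluorescein-SRC-2 peptide at 200 nM and Tb-labeled anti-GST antibody at 2 nM. Values are 520:495 nm ratios relative to DMSO (0%) and T3 (100%).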

[9] = target: Retinoic acid receptor RXR-alpha (Homo sapiens) (UniProt P19793); experiment: TOX21_TR_RXR_BLA_Agonist_Followup_ratio: Tox21 Thyroid Hormone Receptor beta Retinoid X Receptor alpha (RXRa) Agonism Beta-lactamase (BLA) Follow-Up Assay, Ratio (AID 2283968)
Summary of the method: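 This follow-up tests whether responses seen in the TR GH3 luciferase agonist screen are specific, using a GAL4-driven beta-lactamase reporter for RXRa in HEK293T cells. Compound exposure lasts 16 h; signal is the cleaved/uncleaved substrate ratio.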

[10] = TOX21_TR_RXR_BLA_Agonist_Followup_viability: Viability Assessment in the Tox21 Thyroid Hormone Receptor beta Retinoid X Receptor alpha (RXRa) Agonism Beta-lactamase (BLA) Follow-Up Assay (AID 2283970)
Summary of the method: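 In qHTS format, RXRa-bla HEK293T cells (2,500/well) received compound for 16h. ATP content was then measured with CellTiter-Glo, and responses were fitted bidirectionally relative to DMSO controls.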

PGR (gene 5241) [11] = target: PGR (gene 5241) (UniProt P06401); experiment: TOX21_PR_BLA_Followup_Agonist_ratio: Tox21 HEK293 Progesterone Receptor (PR) Agonism Beta-lactamase Follow-Up Assay, Ratio (AID 2283933)
Summary of the method: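 Agonist-mode follow-up in HEK293T cells carrying a UAS-driven beta-lactamase reporter, grown in 2% charcoal-stripped serum. Compounds act for 16 hr; activity is the ch2/ch1 cleavage ratio, with same-well CellTiter-Glo viability run in parallel.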

PGR (gene 5241) [12] = target: PGR (gene 5241) (UniProt P06401); experiment: TOX21_PR_BLA_Followup_Antagonist_ratio: Tox21 HEK293 Progesterone Receptor (PR) Antagonism Beta-lactamase Follow-Up Assay, Ratio (AID 2283934);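 also: PR-UAS-bla HEK293T cells stimulated with 1 nM R5020 agonist for 16 hr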
Summary of the method: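 Antagonist mode used 1 nM R5020 (final) as agonist on a beta-lactamase reporter line in HEK293T cells. Activity was taken from the substrate cleavage ratio after 16 hr exposure.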

[13] = TOX21_PR_BLA_Followup_Agonist_viability: Viability Assessment in the Tox21 HEK293 Progesterone Receptor (PR) Agonism Beta-lactamase Follow-Up Assay (AID 2283935);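 also: signal loss means lower viability so actives are cytotoxic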
Summary of the method: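 Multiplexed viability counter-screen: ATP-coupled luciferase signal measured after 30 min at room temperature, following 16 hr compound treatment of PR-UAS-bla HEK293T cells grown in charcoal-stripped serum.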

[14] = TOX21_PR_BLA_Followup_Antagonist_viability: Viability Assessment in the Tox21 HEK293 Progesterone Receptor (PR) Antagonism Beta-lactamase Follow-Up Assay (AID 2283936);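 also: hits lower the luminescence signal meaning cytotoxicity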
Summary of the method: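 PR-UAS-bla HEK293T cells (3,000/well, 2% charcoal-stripped FBS) given compound plus R5020 agonist, 16 h at 37C. CellTiter-Glo added after bla read, 30 min at room temperature; luminescence loss indicates cytotoxicity.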

PGR (gene 5241) [15] = target: PGR (gene 5241) (UniProt P06401); experiment: TOX21_PR_LUC_Followup_Agonist: Tox21 HEK293 Progesterone Receptor (PR) Agonism Luciferase Follow-Up Assay (AID 2283937; active = hit-call score of the fitted dose curve at least 0.9, where 1 is the maximum; inactive = score below 0.9)
Summary of the method: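 Agonist mode: reporter cells carrying PR-A and luciferase are treated 16 h with test compounds at 37C. Luciferase induction is measured by luminescence and fitted upward against DMSO.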

PGR (gene 5241) [16] = target: PGR (gene 5241) (UniProt P06401); experiment: TOX21_PR_LUC_Followup_Antagonist: Tox21 HEK293 Progesterone Receptor (PR) Antagonism Luciferase Follow-Up Assay (AID 2283938);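 also: curve fitted upward as signal gain over DMSO baseline despite antagonist label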
Summary of the method: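 Luminescence from ONE-Glo reagent, measured after 30 min at room temperature, served as readout. Cells (HEK293 carrying PR-A-luc) had been treated 16 h at 37C with DMSO-dissolved compounds. Activity was fitted against DMSO controls.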

[17] = TOX21_PR_LUC_Followup_Antagonist_viability: Viability Assessment in the Tox21 HEK293 Progesterone Receptor (PR) Antagonism Luciferase Follow-Up Assay (AID 2283940)
Summary of the method: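 Cellular ATP, measured with luciferase-coupled CellTiter-Glo, served as the viability endpoint after HEK293-PR-A-luc cells were exposed to test compounds for 16 h at 37C.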

[18] = TOX21_PR_LUC_Followup_Agonist_viability: Viability Assessment in the Tox21 HEK293 Progesterone Receptor (PR) Agonism Luciferase Follow-Up Assay (AID 2283941);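 also: loss of signal means cytotoxicity so actives lower viability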
Summary of the method: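 Luminescent ATP quantitation (CellTiter-Glo) serves as the read-out; a drop flags cytotoxic compounds. Cells are HEK293-PR-A-luc grown in 10% charcoal-stripped FBS, plated 3,000/well, and exposed to compound for 16 h.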

[19] = target: T1, Thyroid hormone receptor alpha (Rattus norvegicus) + Thyroid hormone receptor beta (Rattus norvegicus); experiment: TOX21_TR_LUC_GH3_Antagonist_Followup: Tox21 GH3 Thyroid Hormone Receptor Antagonism Luciferase Follow-Up Assay (AID 2283942)
Summary of the method: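 Rat pituitary GH3 cells with a TRα/TRβ-driven luciferase reporter, 5 h attachment, then 15 concentrations (92 uM to 5nM final) plus 1.0 nM T3 agonist, 24 h at 37C/5% CO2. ONE-Glo luminescence; signal change fitted against DMSO baseline.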

THRA (gene 7067) [20] = target: THRA (gene 7067) (UniProt P10827); experiment: TOX21_TRA_COA_Antagonist_Followup_ratio: Tox21 Thyroid Hormone Receptor alpha Antagonism through Coactivator Recruitment Follow-Up Assay, Ratio (AID 2283953)
Summary of the method: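 This follow-up to the GH3 luciferase screen checks specificity in a cell-free format. It measures SRC-2 coactivator peptide binding to TRα LBD by TR-FRET and scores loss of ratio signal relative to DMSO.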

THRB (gene 7068), sequence (P10828 whole entry, looked up, the tested form may be a part): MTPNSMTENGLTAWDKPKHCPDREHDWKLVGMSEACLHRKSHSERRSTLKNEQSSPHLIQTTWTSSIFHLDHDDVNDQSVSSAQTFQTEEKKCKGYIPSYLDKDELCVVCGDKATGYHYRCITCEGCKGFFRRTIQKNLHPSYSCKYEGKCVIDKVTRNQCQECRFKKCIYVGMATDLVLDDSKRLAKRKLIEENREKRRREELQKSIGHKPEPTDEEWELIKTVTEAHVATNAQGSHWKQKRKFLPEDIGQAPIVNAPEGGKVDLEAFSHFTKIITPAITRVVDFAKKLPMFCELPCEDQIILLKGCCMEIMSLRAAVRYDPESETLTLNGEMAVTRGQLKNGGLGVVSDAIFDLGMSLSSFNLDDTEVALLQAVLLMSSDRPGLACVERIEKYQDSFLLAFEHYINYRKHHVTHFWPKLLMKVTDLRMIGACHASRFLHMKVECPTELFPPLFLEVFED
PGR (gene 5241), sequence (P06401 whole entry, looked up): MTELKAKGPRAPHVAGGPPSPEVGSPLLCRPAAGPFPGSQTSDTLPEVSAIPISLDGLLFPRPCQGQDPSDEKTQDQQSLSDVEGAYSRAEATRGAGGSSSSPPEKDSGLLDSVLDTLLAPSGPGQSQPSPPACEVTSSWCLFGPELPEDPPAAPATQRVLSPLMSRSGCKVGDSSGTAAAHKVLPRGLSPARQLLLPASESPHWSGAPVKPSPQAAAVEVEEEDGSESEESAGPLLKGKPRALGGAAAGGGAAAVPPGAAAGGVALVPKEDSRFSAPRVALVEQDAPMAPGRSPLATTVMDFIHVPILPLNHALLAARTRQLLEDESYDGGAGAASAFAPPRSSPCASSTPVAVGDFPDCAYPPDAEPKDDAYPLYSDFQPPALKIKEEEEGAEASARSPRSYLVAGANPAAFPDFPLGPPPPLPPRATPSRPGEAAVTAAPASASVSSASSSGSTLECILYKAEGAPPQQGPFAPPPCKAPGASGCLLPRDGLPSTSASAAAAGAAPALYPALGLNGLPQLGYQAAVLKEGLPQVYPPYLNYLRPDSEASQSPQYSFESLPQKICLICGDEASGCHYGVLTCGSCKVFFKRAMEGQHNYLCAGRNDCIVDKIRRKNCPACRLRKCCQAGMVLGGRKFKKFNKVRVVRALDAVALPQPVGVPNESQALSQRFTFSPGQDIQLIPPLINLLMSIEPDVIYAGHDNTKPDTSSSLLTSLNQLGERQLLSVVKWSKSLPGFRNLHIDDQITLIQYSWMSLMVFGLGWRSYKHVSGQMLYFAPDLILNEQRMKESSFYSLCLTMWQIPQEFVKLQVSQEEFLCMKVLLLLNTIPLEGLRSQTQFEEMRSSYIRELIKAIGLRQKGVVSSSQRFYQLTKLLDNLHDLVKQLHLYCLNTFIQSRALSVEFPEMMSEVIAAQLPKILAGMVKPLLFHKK
THRA (gene 7067), sequence (P10827 whole entry, looked up, the tested form may be a part): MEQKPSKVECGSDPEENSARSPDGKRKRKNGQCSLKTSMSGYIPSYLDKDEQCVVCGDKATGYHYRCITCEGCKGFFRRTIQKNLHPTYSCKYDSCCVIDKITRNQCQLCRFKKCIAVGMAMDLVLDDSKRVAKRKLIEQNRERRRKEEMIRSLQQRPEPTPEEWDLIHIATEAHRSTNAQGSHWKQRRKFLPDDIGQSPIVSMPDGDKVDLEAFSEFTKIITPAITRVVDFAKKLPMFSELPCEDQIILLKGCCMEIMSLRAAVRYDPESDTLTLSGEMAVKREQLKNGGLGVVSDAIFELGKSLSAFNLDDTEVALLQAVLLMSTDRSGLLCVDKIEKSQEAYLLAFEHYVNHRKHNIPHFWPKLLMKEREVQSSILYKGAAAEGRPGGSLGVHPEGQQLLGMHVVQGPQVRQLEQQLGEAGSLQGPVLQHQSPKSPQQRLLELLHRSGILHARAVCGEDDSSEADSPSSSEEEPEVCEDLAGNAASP
Retinoic acid receptor RXR-alpha (Homo sapiens), sequence (P19793 whole entry, looked up, the tested form may be a part): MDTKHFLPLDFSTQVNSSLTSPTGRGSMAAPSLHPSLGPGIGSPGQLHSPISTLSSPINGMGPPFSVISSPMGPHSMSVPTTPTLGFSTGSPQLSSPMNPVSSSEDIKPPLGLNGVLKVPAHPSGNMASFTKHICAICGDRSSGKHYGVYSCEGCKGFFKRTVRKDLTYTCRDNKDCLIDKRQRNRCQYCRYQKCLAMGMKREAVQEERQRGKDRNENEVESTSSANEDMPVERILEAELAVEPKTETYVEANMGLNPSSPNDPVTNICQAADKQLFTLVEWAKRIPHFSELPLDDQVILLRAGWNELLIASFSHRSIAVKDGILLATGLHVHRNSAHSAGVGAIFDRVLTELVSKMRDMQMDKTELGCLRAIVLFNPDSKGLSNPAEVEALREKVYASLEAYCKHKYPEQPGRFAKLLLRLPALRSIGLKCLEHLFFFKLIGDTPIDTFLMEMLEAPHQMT
T1 sequence (P63059 whole entry, looked up): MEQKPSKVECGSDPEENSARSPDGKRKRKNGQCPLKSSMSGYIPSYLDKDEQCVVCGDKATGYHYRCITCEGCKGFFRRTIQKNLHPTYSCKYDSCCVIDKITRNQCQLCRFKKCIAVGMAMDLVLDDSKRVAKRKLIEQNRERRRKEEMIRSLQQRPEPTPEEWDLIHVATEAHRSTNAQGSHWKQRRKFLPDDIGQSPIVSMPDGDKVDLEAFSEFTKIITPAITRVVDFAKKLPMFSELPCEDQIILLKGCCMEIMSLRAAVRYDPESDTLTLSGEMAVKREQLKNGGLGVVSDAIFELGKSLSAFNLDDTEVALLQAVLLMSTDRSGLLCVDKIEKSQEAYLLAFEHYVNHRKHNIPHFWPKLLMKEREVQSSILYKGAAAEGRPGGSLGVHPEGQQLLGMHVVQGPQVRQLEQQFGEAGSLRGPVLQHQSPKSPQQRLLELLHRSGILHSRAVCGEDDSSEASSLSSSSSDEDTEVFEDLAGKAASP
T1 sequence (P18113 whole entry, looked up): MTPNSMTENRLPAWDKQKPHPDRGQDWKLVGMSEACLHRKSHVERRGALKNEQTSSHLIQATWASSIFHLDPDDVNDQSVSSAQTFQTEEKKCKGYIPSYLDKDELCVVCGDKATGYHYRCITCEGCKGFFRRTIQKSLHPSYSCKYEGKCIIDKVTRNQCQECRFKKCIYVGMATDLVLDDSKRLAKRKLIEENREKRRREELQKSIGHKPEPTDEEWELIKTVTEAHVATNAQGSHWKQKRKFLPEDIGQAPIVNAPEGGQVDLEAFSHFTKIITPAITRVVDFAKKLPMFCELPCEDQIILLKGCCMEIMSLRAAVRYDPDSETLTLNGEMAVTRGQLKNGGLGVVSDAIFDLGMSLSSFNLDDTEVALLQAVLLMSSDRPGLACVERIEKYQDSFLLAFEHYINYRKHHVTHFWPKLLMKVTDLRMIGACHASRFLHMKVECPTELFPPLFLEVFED

With `CON=C(C(=O)OC)c1ccccc1CON=C(C)c1cccc(C(F)(F)F)c1` the outcome (THRB (gene 7068) [1]) was “inactive”, the outcome [2] was “inactive” and the outcome (THRB (gene 7068) [3]) was “inactive”.
With `C[N+]1(C)CCCCC1` the outcome [4] was “inactive”, the outcome (THRA (gene 7067) [5]) was “inactive” and the outcome (THRB (gene 7068) [6]) was “inactive”. For the same molecule, the outcome [7] was “inactive”, the outcome (THRB (gene 7068) [8]) was “inactive” and the outcome [9] was “inactive”. The outcome [10] was “inactive”.
In the case of `CCC(=O)Nc1ccc(Cl)c(Cl)c1`, the outcome (PGR (gene 5241) [11]) is reported as “inactive”, the outcome (PGR (gene 5241) [12]) is reported as “inactive” and the outcome [13] is reported as “inactive”. The outcome [14] was “inactive”, the outcome (PGR (gene 5241) [15]) was “inactive” and the outcome (PGR (gene 5241) [16]) was “inactive”. The outcome [17] was “inactive” and the outcome [18] was “inactive”.
For `CSC1=N[C@@](C)(c2ccccc2)C(=O)N1Nc1ccccc1`, the outcome [19] was “inactive”, the outcome (THRA (gene 7067) [20]) was “inactive” and the outcome (THRB (gene 7068) [1]) was “inactive”. The outcome [2] was “inactive” and the outcome (THRB (gene 7068) [3]) was “inactive”.
For `C=C(C)[C@H]1Cc2c(ccc3c2O[C@@H]2COc4cc(OC)c(OC)cc4[C@@H]2C3=O)O1`, the AC50 [19] was 5.29 µM (active), the AC50 (THRB (gene 7068) [1]) was 1.52 µM (active) and the AC50 [2] was 6.16 µM (active). For the same molecule, the outcome (THRB (gene 7068) [3]) was “inactive”.
In the case of `CCOP(=S)(OCC)Oc1ccc([N+](=O)[O-])cc1`, the AC50 (PGR (gene 5241) [12]) is reported as 3.78 µM (active), the outcome [13] is reported as “inactive” and the outcome [14] is reported as “inactive”. The AC50 (PGR (gene 5241) [16]) was 4.86 µM (active) and the outcome [17] was “inactive”.
